Results as given in PubChem BioAssay AID624342 (National Center for Advancing Translational Sciences (NCATS), 2012).
Activity calls are given as the source filed them. The call rests on the fitted dose curve.

Assay: qHTS for Inducers of the Endoplasmic Reticulum Stress Response (ERSR) in Human Glioma: Hit Validation
Details: U87-MG GRP78 promoter luciferase reporter, 16 h
From the text: Primary protein unfolding takes place for many diseases, including diabetes and hypoxia, , and triggers a reaction in the cells called ER stress response (ERSR). ). ERSR is designed as a repair mechanism, but ultimately leads to cell death via apoptosis if conditions triggering protein unfolding persist (1). The molecular clue to ERSR activation is the enhancement of the expression of key molecular chaperones, including the glucose regulated protein (GRP) 78. GRP78 is the main sensor for protein folding and the main actuator of the ERSR. In a collaboration between the Southern Research Institute and the NIH Chemical Genomics Center, a cell based screen was developed that reliably uses GRP78 as a sensor to identify small molecules as inducers of ERSR. In resting conditions, GRP78 binds proteins and acts as a natural repressor. Once unfolded proteins are present in the ER, GRP78 releases some of the repressors and binds to the unfolded proteins. The release of the repressors executes the ERSR program. Using a human glioma cell line in a miniaturized, luminescent format, a high-throughput screen was developed to identify actuators of the ERSR. In this assay, the hits identified from primary screen are re-run using the same protocol. NIH Chemical Genomics Center [NCGC] NIH Molecular Libraries Probe Centers Network [MLPCN] MLPCN Grant: DA031669 Assay Submitter (PI): Maurizio Grimaldi, Southern Research Institute (1) Soboloff, J. and S. A. Berger (2002). "Sustained ER Ca2+ depletion suppresses protein synthesis and induces activation-enhanced cell death in mast cells." J Biol Chem 277(16): 13812-20.
Stable transfected human glioma cell line, U87-MG, are dispensed at density 1000 cells/well into Greiner white solid bottom 1536-well assay plates. […] The assay plates will be incubated for 16 hours and developed by adding appropriate quantities of the Promega Bright Glo reagent. The plates will be incubated at room temperature for 10 minutes prior to being transferred into a ViewLux high-throughput CCD imager (PerkinElmer), wherein end-point measurements of luminescence are acquired.

Potency, active:
CC(=O)N1CCOc2cc(S(=O)(=O)Nc3c(C)cccc3C(C)C)c(Cl)cc21 30 µM
CC(C)Cc1nn2c(=O)cc(COC(=O)CNC(=O)c3ccc(C(C)(C)C)cc3)nc2s1 30 µM
Cc1ccc(-c2cc(NC(=O)C(C)Oc3ccc(C)c(C)c3)on2)cc1 (stereo not drawn) 30 µM
